D1 ag = human D1 receptor agonism. P21728. HEK293 T-REx D1 cells, calcium flux, agonist mode. activation, % at 2 µM. 1% of 360,000 active. AID 504660; note: 0% is about no effect
Target sequence (P21728 whole entry, looked up): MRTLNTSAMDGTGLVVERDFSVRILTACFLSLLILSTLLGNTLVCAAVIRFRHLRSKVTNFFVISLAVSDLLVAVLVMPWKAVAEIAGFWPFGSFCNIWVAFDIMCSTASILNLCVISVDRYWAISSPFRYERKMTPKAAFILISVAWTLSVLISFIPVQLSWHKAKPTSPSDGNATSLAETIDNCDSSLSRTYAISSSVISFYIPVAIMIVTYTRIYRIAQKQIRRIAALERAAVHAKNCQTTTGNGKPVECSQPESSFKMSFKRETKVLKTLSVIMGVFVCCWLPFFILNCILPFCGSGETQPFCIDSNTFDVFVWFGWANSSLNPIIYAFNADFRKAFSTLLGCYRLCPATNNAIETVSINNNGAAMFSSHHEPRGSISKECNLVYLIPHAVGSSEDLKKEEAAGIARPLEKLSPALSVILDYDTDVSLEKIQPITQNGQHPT
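Tetracycline-induced HEK293 TREx D1 cells, force-coupled to calcium signalling, were dye-loaded with a no-wash calcium kit. Compound was pin-added after a 10 s baseline. Fluorescence was read kinetically at 1 cycle/s for 180 s, with calcium rises flagged as agonism.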
TRHR PAM = allosteric enhancers of human TRH receptor. P34981. TRHR cells, fluo-8 calcium fluorescence, EC20 TRH enhancement. enhancement, % at 2 µM. 0.66% of 360,000 active; in the data active = enhancement above about 30%; note: 0% is about no effect
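Enhancer read-out: after compound pinning and an initial kinetic agonist-mode read, an EC20 of TRH (10 nM final) was injected and fluo-8 calcium signal (Ex 480/Em 530) followed at 1 s/cycle for 100 cycles in TRHR-expressing cells.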
D1 antag = antagonists of human D1 dopamine receptor. activity change, negative = inhibition, % at 10 µM. P21728. 3.2% of 360,000 active. HEK293 TREx D1 cells, calcium flux, dopamine EC80; stronger effect = lower value; in the data active = activity change below about -30%; note: % is set by controls: 0 for no effect and ±100 for the full control effect
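Kinetic fluorescence of a calcium dye serves as the read-out. D1-expressing Hek293 Trex cells, induced overnight at 30 C, are exposed to compound for 180 s before an EC80 dopamine addition, then read 180 s further.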
TRHR agonist = TRH receptor (human) agonism; AID 493084; activation, % at 2 µM; 0.18% of 360,000 active; P34981; TRHR cells, calcium flux fluo-8, FDSS agonist mode; note: 0% is about no effect
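Steps: seed TRHR cells overnight; add fluo-8 no-wash Ca dye, RT 30 min–1.5 h; record 10 s baseline; pin-transfer compounds; monitor fluorescence 1 cycle/s for the agonist window. Calcium increases flag candidate agonists.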
D1 potentiator = enhances dopamine response at the human D1 receptor | AID 504651 | potentiation, % at 10 µM | P21728 | 0.036% of 360,000 active | HEK293 TREx D1 cells, calcium flux, dopamine EC20 potentiation; in the data active = potentiation above about 30%; note: 0% is about no effect
Numbers without * were called inactive; ! = repeats disagree. Hits are enriched below; roughly 4.7% of the tested compounds scored in any of these assays. Cut-off read from the data, not from the text of the source, unless noted: active = activation above about 30%; inactive = the rest.

`CCc1ccc(Sc2cc(C(=O)NCc3cccc(OC)c3)c3ccccc3n2)cc1` gave D1 ag 13, TRHR PAM -1, D1 antag -32*, TRHR agonist 3 and D1 potentiator -2.
Cc1nn(-c2ccccc2)c(Cl)c1/C=N/Nc1ccc(Cl)c(C(=O)O)c1 was read as D1 ag 0, TRHR PAM -1, D1 antag 9, TRHR agonist -1 and D1 potentiator -8.
COc1ccc(-c2cc3ccc(O)c(CN4CCCC4)c3oc2=O)cc1 was read as D1 ag 2, TRHR PAM 0, D1 antag 7, TRHR agonist 14 and D1 potentiator -3.
For COC(=O)c1cc(NC(=O)c2ccccc2F)cc(C(=O)OC)c1 the results were D1 ag 6, TRHR PAM 5, D1 antag -32*, TRHR agonist -1 and D1 potentiator 3.
`NS(=O)(=O)c1ccc(NC(=S)N2CCN(c3ccccc3Cl)CC2)cc1` gave D1 ag 5, TRHR PAM 22, D1 antag -40*, TRHR agonist 1 and D1 potentiator -8.
Screening COC(=O)N/N=C\c1c(C)nn(-c2ccccc2)c1Cl returned D1 ag 2, TRHR PAM -3, D1 antag -7, TRHR agonist 0 and D1 potentiator 0.
`CC(C)(C)OC(=O)NCC(=O)NNC(=O)c1cc2ccccc2[nH]1` gave D1 ag 1, TRHR PAM -2, D1 antag -59*, TRHR agonist 1 and D1 potentiator 2.
For Cc1nnsc1C(=O)Oc1ccccc1Cl the results were D1 ag -1, TRHR PAM -8, D1 antag -4, TRHR agonist 0 and D1 potentiator 0.
COc1cc(C2c3c(-c4ccccc4O)n[nH]c3C(=O)N2Cc2ccco2)ccc1OCC(C)C (stereo not given) was read as D1 ag 4, TRHR PAM 13, D1 antag 46, TRHR agonist -1 and D1 potentiator 6.
`Cc1ccccc1NC(=O)CCC(=O)N1CCSc2ccccc21` gave D1 ag 2, TRHR PAM 12, D1 antag -5, TRHR agonist 0 and D1 potentiator -4.
O=[N+]([O-])c1ccc(-c2ccc(/C=N/Nc3nc(NCc4ccccc4)nc(N4CCOCC4)n3)o2)cc1 was read as D1 ag 74*, TRHR PAM -1, D1 antag -12, TRHR agonist 21 and D1 potentiator 2.
`COCCNC(=O)C1CCN(C(=O)c2cc3sccc3n2Cc2ccc(F)cc2)CC1` gave D1 ag 8, TRHR PAM 0, D1 antag -49*, TRHR agonist 2 and D1 potentiator -10.
COC(=O)c1cc2oc3ccccc3c2n1CC(=O)Nc1ccc(C)cc1C was read as D1 ag 1, TRHR PAM 16, D1 antag 5, TRHR agonist 0 and D1 potentiator -3.
CC(Nc1ccccc1CO)C(=O)Nc1cccc(Cl)c1Cl (stereo not given) was read as D1 ag 1, TRHR PAM 23, D1 antag -61*, TRHR agonist 0 and D1 potentiator -5.
`Cc1ccc(C2=Nc3ccccc3N(CC(=O)Nc3ccccc3F)C(=O)C2)cc1C` gave D1 ag 7, TRHR PAM 11, D1 antag -8, TRHR agonist 1 and D1 potentiator -1.
Cc1ccc(C2C=C(c3ccccc3)Nc3nc(NS(=O)(=O)c4ccccc4)nn32)cc1 (stereo not given) was read as D1 ag 31*, TRHR PAM 9, D1 antag 10, TRHR agonist 13 and D1 potentiator -3.
Screening COc1ccc(CNC(=O)Cc2c(C)c3c(O)cc(C)cc3oc2=O)cc1 returned D1 ag 2, TRHR PAM 1, D1 antag 2, TRHR agonist 0 and D1 potentiator -1.
Screening O=C(COC(=O)CCC(=O)c1ccccc1)NNC(=O)c1ccc(Cl)cc1 returned D1 ag 0, TRHR PAM -3, D1 antag 10, TRHR agonist 0 and D1 potentiator 1.
For COc1ccccc1NC(=O)COC(=O)Cc1cccs1 the results were D1 ag 1, TRHR PAM 0, D1 antag -18, TRHR agonist -1 and D1 potentiator -4.
`Cc1ccc2[nH]c(=O)c(CN(Cc3nnnn3Cc3ccccc3)C3CCCC3)cc2c1` gave D1 ag -1, TRHR PAM 33*, D1 antag 2, TRHR agonist 0 and D1 potentiator 6.
Screening NS(=O)(=O)OCCCc1ccccc1 returned D1 ag 1, TRHR PAM 1, D1 antag -37*, TRHR agonist 0 and D1 potentiator -3.
Screening COc1ccc(C)cc1NC(=O)CN1C(=O)COc2ccc(S(=O)(=O)N3CCOCC3)cc21 returned D1 ag 3, TRHR PAM -4, D1 antag -1, TRHR agonist 0 and D1 potentiator 22.
For COC(=O)CSc1ncnc2c1cnn2Cc1ccccc1 the results were D1 ag 42*, TRHR PAM -2, D1 antag 36, TRHR agonist -1 and D1 potentiator -3.
Screening Cc1cc(C)c2c(N)c3cccc(C)c3nc2n1 returned D1 ag 54*, TRHR PAM 7, D1 antag 5, TRHR agonist 7 and D1 potentiator 2.
CCc1ccc(NC(=O)Cn2c(=O)n(CCCCC(=O)NCCc3ccc(Cl)cc3)c(=O)c3ccccc32)cc1 was read as D1 ag 2, TRHR PAM 7, D1 antag 1, TRHR agonist 1 and D1 potentiator 1.
CCOC(=O)C1=C(N)Oc2c(c(=O)[nH]c3ccccc23)C1c1ccccc1 (stereo not given) was read as D1 ag 3, TRHR PAM 6, D1 antag -87*, TRHR agonist -1 and D1 potentiator -3.
Screening CCCc1nc2ccccc2n1CCOC returned D1 ag 0, TRHR PAM -3, D1 antag 3, TRHR agonist 0 and D1 potentiator -4.
CCOc1ccc(-c2c(C(=O)N/N=C/c3ccc(C)cc3)nnn2-c2nonc2N)cc1 was read as D1 ag 44*, TRHR PAM 13, D1 antag 44, TRHR agonist 0 and D1 potentiator 27.
`CC(C)C[C@H]1CN=C(Nc2ccccc2)N1CC1CCC(C(C)(C)C)CC1` (stereo not given in full) gave D1 ag 70*, TRHR PAM 21, D1 antag 21, TRHR agonist 0 and D1 potentiator 3.
For COc1cc(OC)c(NC(=O)Nc2ccccc2OCc2cc(=O)n3cc(C)ccc3n2)cc1Cl the results were D1 ag -2, TRHR PAM -7, D1 antag -9, TRHR agonist 0 and D1 potentiator -3.
`CCOC(=O)N1CCC(N(CCCOC)C(=O)Nc2cccc(OC)c2)CC1` gave D1 ag 2, TRHR PAM -3, D1 antag -31*, TRHR agonist 0 and D1 potentiator 1.
